Measurements published in PubChem BioAssay (NCI).
The panel holds about 83,000 compounds, 20% with a hit somewhere; the sample as a whole holds those more often.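 Cells were grown in 96-well plates and exposed to the test compound at a single concentration for 48 hours; results are reported as percent growth, with values below 10 considered active.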 Unmarked numbers belong to inactive results. Active and inactive are the calls of the source.

tested on: MDA-MB-231 breast; assay: NCI-60 one-dose screen, 48 h (100 = growth as untreated, 0 = no growth, -100 = all killed); conditions: 10 µM unless noted

**Q.** For `C#C[C@]1(O)CC[C@H]2[C@@H]3CC=C4c5sc(Nc6cc(C)cc(C)c6)nc5CC[C@]4(C)[C@H]3CC[C@@]21C`, which growth is on record?
**A.** 33.5%

**Q.** Which growth does the source give for `CCCC[n+]1ccc(SCC(=O)n2ccc3ccccc32)c2ccccc21` here?
**A.** 92.4%

**Q.** With `CC(C)(C)c1cc(NC(=O)Nc2ccc(-c3cn4c5c(sc4n3)CCc3cn(CCCN4CCCCC4)cc3-5)cc2)no1` as the compound, how does the growth read?
**A.** -77.3% (active)

**Q.** With `CCCCCCNC(=O)Oc1ccc(/C(=C(/C)c2ccc(OC)cc2)c2ccc(OCCN3CCCCCC3)cc2)cc1` as the compound, how does the growth read?
**A.** 6.27% (active)

**Q.** `Cn1cc(-c2cc3ncnc(Nc4ccc(CC(=O)Nc5nc(C(C)(C)C)cs5)cc4)c3s2)cn1` was tested. Which growth did it give?
**A.** 45.6%

**Q.** With `O=C(CCCCCC/C=C\c1csc(Br)n1)NO` as the compound, how does the growth read?
**A.** 98.4%

**Q.** Which growth does the source give for `COc1ccc(C(=O)c2c(N)c(C#N)cn2-c2ccc(Cl)cc2Cl)cc1` here?
**A.** 90.8%

**Q.** Which growth does the source give for `Cc1ccc2c(n1)C(=O)C(Cl)=C(Nc1cccc(C(F)(F)F)c1)C2=O` here?
**A.** 54.7%

**Q.** Which growth does the source give for `O=C1[C@H]2Cc3c([nH]c4ccccc34)[C@H](c3ccc(Cl)cc3)N2C(=O)CN1C1CCN(CC2CCCCC2)CC1` here?
**A.** 87%

**Q.** `COc1ccc(/C=N/NC(=O)c2c(N)nn(C)c2Nc2ccccc2)cc1` was tested. Which growth did it give?
**A.** 65.1%

**Q.** With `Fc1ccc2nc(-c3cnn4cccnc34)sc2c1` as the compound, how does the growth read?
**A.** 84.3%

**Q.** Which growth does the source give for `O=C(/C=C/c1cccc(F)c1)c1cccc(OCCCCOc2cccc(C(=O)/C=C/c3cccc(F)c3)c2)c1` here?
**A.** 95.9%

**Q.** How did the growth turn out when `O=C(COc1ccc(/C=C2\C(=O)Nc3ccc(Cl)cc32)cc1)Nc1ccc(Cl)cc1` was run?
**A.** 76.6%
